Reference: PubChem BioAssay AID1347145 (National Center for Advancing Translational Sciences (NCATS), 2019)
Inconclusive results are not listed. Active and inactive are the calls of the source. Calls follow the shape of the dose curve; as a rule, active = well fitted inhibition curve with a large enough effect; inconclusive = small, poorly fitted or top-dose-only effect; inactive = no such curve, though single readings can be large or run the other way.

Biological target: N-terminal Xaa-Pro-Lys N-methyltransferase 1 (Homo sapiens) (UniProt Q9BV86)
Sequence (Q9BV86 whole entry, looked up): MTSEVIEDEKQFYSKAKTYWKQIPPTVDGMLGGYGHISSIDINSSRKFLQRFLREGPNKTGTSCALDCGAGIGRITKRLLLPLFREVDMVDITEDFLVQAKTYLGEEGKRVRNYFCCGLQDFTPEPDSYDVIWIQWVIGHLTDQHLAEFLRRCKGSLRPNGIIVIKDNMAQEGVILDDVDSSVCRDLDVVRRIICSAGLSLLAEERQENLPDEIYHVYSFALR
Assay: qHTS Assay for Inhibitors of N-terminal methyltransferase 1 (NTMT1): MTaseGlo Assay Confirmatory Screen, Round 1
Details: Recombinant NTMT1, MTase-Glo SAH luminescence; series mostly up to 57.1 µM
Text: Assay Submitter (PI): Rong Huang Ph.D, Purdue University, West Lafayette, IN 47907 The N-terminal methytransferase 1 is the first methyltransferase that methylates protein alpha-N-amines and plays an important role in regulating cell mitosis, chromatin interactions and DNA repair. It is observed to be over-expressed in various cancer patient tissues like malignant melanoma and colorectal cancer tissues. Knockdown of NTMT1 in cancer cells causes cell mitotic defects and enhances sensitivity to DNA damaging chemotherapeutics. […] These critical cellular processes in which NTMT1 is implicated, coupled with emerging links to cellular dysfunction, strengthen the inference that NTMT1 is a compelling novel anticancer target. Progress have been made in understanding the molecular properties of NTMT1 and the biological consequences of protein alpha-N-terminal methylation, but there are no specific small molecule probes available for NTMT1 to fully characterize its MTase activity. To address this unmet need, a panel of assay is created and established to enable quantitative high-throughput screening (qHTS) for novel, potent, and selective small molecule NTMT1 inhibitors. Two orthogonal qHTS that use different reagents (ThioGlo vs. MTaseGlo) are developed for primary robotic screening against the NCATS chemical library of more than 400,000 small molecules. Identified inhibitors are reacquired, validated, and further characterized. MTaseGlo Assay is a luminescence screen that measure the activity of methyltransferases based on the reaction product S-adenosyl homocysteine (SAH). The substrate SAM is converted to SAH upon enzyme activation. MTase-Glo reagent and detection solution convert SAH to ATP and measure the light from the luciferase reaction. […] Early Translation Branch (ETB) National Center for Advancing Translational Sciences (NCATS) National Institute of Health (NIH)
Materials: NTMT1 enzyme, substrate SPKRIA, control peptide RCC1-6 is provided by the Huang laboratory. MTaseGlo Assay: In brief, 3 µL of enzyme mixture (final concentrations of 125 nM and 100 µM for NTMT1 and SAM, respectively) into all wells of a 1,536-well solid-bottom white plate (Greiner Bio One, Monroe, NC). 23 nL of DMSO or Ac-RCC1-10 (final concentration range 234 nM to 143 microM) was transferred via Wako Pin-tool (Wako Automation, Richmond, VA) and incubated (RT) for ~15 minutes. Next, 1 µL of substrate (final concentration 1 µM) or buffer was dispensed, and the reaction proceeded for 30 minutes (RT, protected from light) followed by a 1 microL addition of [5X] MTase-Glo Reagent(R). Samples were incubated (RT, protected from light) for 30 minutes to allow for SAH to be converted to ADP, followed by a 5 microL addition of [1X] MTase-Glo Detection Solution(R) to allow for ADP to be converted to ATP, which was then detected with a luciferase reaction. Samples were centrifuged for 15 seconds at 1,000 RPM's, followed by a RT incubation for 30 minutes. Plates were then read using Luminescence optics on a ViewLux detector. Data were normalized to no-enzyme (0% activity) and no-inhibitor (DMSO; 100%) controls, and the resulting percent inhibition data were fitted to a 4-parameter Hill equation using Graphpad Prism.
Potency is read from the fitted curve at half-maximal effect.

Potency, inactive:
COc1cc2nc(N3CCCN(C)CC3)nc(N(C)C)c2cc1OC
CNc1nc(NC2CC2)c2cc(OC)c(OC)cc2n1
O=c1[nH]cnc2c1ncn2[C@@H]1O[C@H](CO)[C@@H](O)[C@H]1O
CNC(=O)[C@H]1O[C@H](n2cnc3c(NCc4cccc(I)c4)ncnc32)[C@@H](O)[C@@H]1O
COc1cc2c(NC3CCN(C)CC3)nc(N3CCCN(C)CC3)nc2cc1OCCCN(C)C
CO[C@@H]1[C@@H]2OP(=O)(O)OC[C@H]2O[C@H]1n1c(Sc2ccc(Cl)cc2)nc2c(N)ncnc21
Nc1nc(Cl)nc2c1ncn2[C@H]1C[C@H](O)[C@@H](CO)O1
Nc1ncnc2c1ncn2[C@@H]1O[C@H](COP(=O)(O)OP(=O)(O)OP(=O)(O)O)[C@@H](O)[C@H]1O
Nc1nc(Cl)nc2c1ncn2[C@@H]1O[C@H](COP(=O)(O)OP(=O)(O)OP(=O)(O)O)[C@@H](O)[C@H]1O
Nc1ncnc2c1ncn2C1OC(COP(=O)(O)O)C(O)C1O (stereo not given)
COc1cc2c(NC3CCN(C)CC3)nc(N3CCCN(C)CC3)nc2cc1OCCOCCN(C)C
Nc1ncnc2c1ncn2[C@@H]1O[C@H](CSCC[C@H](N)C(=O)O)[C@@H](O)[C@H]1O
C[S+](CCC(N)C(=O)O)CC1O[C@@H](n2cnc3c(N)ncnc32)C(O)C1O (stereo not given in full)
COc1cc2nc(N3CCOCC3)nc(NC3CC3)c2cc1OC
Nc1nc(Cl)nc2c1ncn2[C@@H]1O[C@H](CO)C(O)[C@H]1O (stereo not given in full)
CNC(=O)[C@H]1O[C@@H](n2cnc3c(N)ncnc32)[C@H](O)[C@@H]1O
Nc1ncnc2c1ncn2[C@H]1O[C@H](CO)[C@@H](O)[C@@H]1O
C=C1OC(CO)(n2cnc3c(N)ncnc32)C(O)C1O (stereo not given)
COc1cc2c(NC3CCN(C)CC3)nc(N3CCN(C)CC3)nc2cc1OCCOCCN(C)C
CSc1nc(N)c2ncn([C@@H]3O[C@H](COP(=O)(O)OP(=O)(O)O)C(O)[C@H]3O)c2n1 (stereo not given in full)
CC(C)=CCNc1ncnc2c1ncn2[C@@H]1O[C@H](CO)[C@@H](O)[C@H]1O
OC[C@@H]1O[C@@H](n2cnc3c(N[C@H]4CCC[C@@H]4O)ncnc32)[C@H](O)[C@H]1O
CCCC(=O)Nc1ncnc2c1ncn2[C@@H]1O[C@@H]2COP(=O)(O)O[C@H]2[C@H]1OC(=O)CCC
CSCC1OC(n2cnc3c(N)ncnc32)C(O)C1O (stereo not given)
CCN1CCN(c2nc(NC3CC3)c3cc(OC)c(OC)cc3n2)CC1
Nc1nc(Cl)nc2c1ncn2[C@@H]1O[C@H](CO)[C@H](O)[C@H]1O
Nc1ccc(CCNc2ncnc3c2ncn3C2OC(CO)C(O)C2O)cc1 (stereo not given)
OC[C@@H]1O[C@@H](n2cnc3c(NC4CCCC4)ncnc32)[C@H](O)[C@H]1O
C/C(=C\CNc1ncnc2c1ncn2[C@@H]1O[C@H](CO)[C@@H](O)[C@H]1O)CO
COc1cc2c(NC3CCN(C(C)C)CC3)nc(N3CCC(F)(F)CC3)nc2cc1OCCCN1CCCCC1
COc1cc2c(NC3CCN(C)CC3)nc(N3CCCCC3)nc2cc1OCCOCCN(C)C
Nc1[nH]c(=O)nc2c1ncn2C1OC(CO)C(O)C1O (stereo not given)
COc1cc2nc(N3CCCCC3)nc(NC3CCN(Cc4ccccc4)CC3)c2cc1OC
CNc1nc(N2CCCN(C)CC2)nc2cc(OC)c(OC)cc12
CCN(c1cc(C#CCN2CCOCC2)cc(C(=O)NCc2c(C)cc(C)[nH]c2=O)c1C)C1CCC(N(C)CCOC)CC1 (stereo not given)

Potency, active:
OC[C@H]1O[C@@H](n2cnc3cncnc32)[C@H](O)[C@@H]1O 13.7 µM
COc1cc2c(NC3CCN(C)CC3)nc(N3CCCN(C)CC3)nc2cc1OCCCCN 15.3 µM
Nc1ccnc2c1ncn2[C@@H]1O[C@H](CO)[C@@H](O)[C@H]1O 17.2 µM
Nc1ncnc2c1ncn2[C@H]1O[C@@H](CNS(=O)(=O)NC(=O)c2cccc(-c3noc(-c4ccccc4F)n3)c2)[C@H](O)[C@@H]1O 1.93 µM
NC[C@H]1O[C@@H](n2cnc3c(N)ncnc32)[C@H](O)[C@@H]1O 19.3 µM
